A selection: hits, their analogues and other compounds. The true share with any hit is near 5.7%.
PI4K2A inh – qHTS for small molecular inhibitors of PI4K2A | Phosphatidylinositol 4-kinase type 2-alpha (Homo sapiens), Q9BTU6 | purified PI4K2A, ADP-Glo luminescence, 1 h; stronger effect = lower value | activity change, negative = inhibition, % at 76.9 µM | hit rate 0.13% among 420,000 | AID 1346378, 2018; in the data active = activity change below about -50%; inconclusive = mostly about -30% to -49%;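 note: -100% = wells without enzyme as full effect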
Target sequence (Q9BTU6 whole entry, looked up): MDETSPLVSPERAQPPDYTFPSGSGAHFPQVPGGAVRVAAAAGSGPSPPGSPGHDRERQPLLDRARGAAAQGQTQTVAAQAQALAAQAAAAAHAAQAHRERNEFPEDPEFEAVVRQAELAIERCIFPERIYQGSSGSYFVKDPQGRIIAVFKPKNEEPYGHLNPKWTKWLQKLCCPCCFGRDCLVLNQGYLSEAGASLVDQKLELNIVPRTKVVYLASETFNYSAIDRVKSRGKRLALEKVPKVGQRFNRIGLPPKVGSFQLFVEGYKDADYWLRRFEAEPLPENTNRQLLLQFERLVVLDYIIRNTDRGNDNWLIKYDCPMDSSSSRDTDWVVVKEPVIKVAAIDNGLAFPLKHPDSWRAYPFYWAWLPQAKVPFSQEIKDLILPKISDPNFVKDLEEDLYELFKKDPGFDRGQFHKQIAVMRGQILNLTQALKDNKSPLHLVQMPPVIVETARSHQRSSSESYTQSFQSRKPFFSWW
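PI4K2A activity was measured by ADP-Glo luminescence: enzyme (4 ug/mL stock) and phosphatidylinositol (1.2 mM stock) in Tris pH 7.5/MgCl2/EGTA/Triton X-100 buffer were reacted with ATP (300 microM stock) for one hour at ambient temperature.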
KB-V1 MDR tox – qHTS assay for MDR1-selective chemotherapeutics: Primary screen using the drug-selected MDR subline cells KB-V1; KB-V1 MDR cells viability, CellTiter-Glo, 72 h; Potency, µM (titrated, usually from 46.1 µM), actives largely listed as cytotoxic; hit rate 3.4% among 400,000; note: potency is the fitted concentration of half-maximal effect; nearly all actives have a fitted effect of over 60% in size
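KB-V1 MDR subline cells in DMEM (phenol-red free, 10% FBS) exposed to compounds in qHTS concentration series for 72 h at 37 degrees C. Viability read by CellTiter-Glo luminescence; concentration-effect curves fitted after normalization and correction.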
Giardia kill – Small Molecules that selectively kill Giardia lamblia: qHTS; Giardia lamblia trophozoite viability; activity change, % at 7.66 µM, hits read low; hit rate 0.15% among 340,000; in the data active = activity change below about -80%; inconclusive = between about -30% and that limit;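 note: parasites exposed to compound for two days anaerobically before the ATP read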
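Giardia trophozoites, 100 cells per well, were exposed to compounds for 48 hrs at 37 deg C under anaerobic conditions; viability was then read as ATP content by bioluminescence after 15-30 min at room temperature.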
A549 tox – Nrf2 qHTS screen for inhibitors: counterscreen for cytotoxicity; A549 ARE-Fluc cells, CellTiter-Fluor viability, 18-24 h; Potency, µM (titrated, usually from 46 µM), for the others: top-dose activity change, negative = cytotoxicity, usual class: inhibitors; hit rate 0.16% among 390,000; note: potency is the fitted concentration of half-maximal effect
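A549 ARE_Fluc cells in 5% FBS OPTI-MEM were exposed to compounds in concentration-response for 18-24 h at 37 deg C. Viability was read by CellTiter-Fluor fluorescence (Ex 405/Em 525) after 30 min, before the luciferase read.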
KB-3-1 tox – qHTS assay for MDR1-selective chemotherapeutics: Primary screen using the parental adenocarcinoma cell KB-3-1 | KB-3-1 viability, CellTiter-Glo ATP luminescence, 72 h | Potency, µM (doses to about 46.1 µM), actives largely listed as cytotoxic | hit rate 1.4% among 400,000; note: potency is the fitted concentration of half-maximal effect; nearly all actives have a fitted effect of over 60% in size
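Luminescent ATP read-out (CellTiter-Glo) measures survival of drug-naive KB-3-1 cells after 72 h compound exposure at 37 °C. Titration series was screened from lowest to highest concentration, with DMSO vehicle plates as background controls.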
Nrf2 inh – Nrf2 qHTS screen for inhibitors; A549 ARE-Fluc reporter, luciferase luminescence, 18-24 h; Potency, µM (doses to about 46 µM), for the others: at the highest dose activity change, negative = inhibition, usual class: inhibitors; hit rate 2.1% among 360,000; note: potency is the fitted concentration of half-maximal effect; nearly all actives have a fitted effect of over 60% in size
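Quantitative HTS in A549 cells stably bearing an antioxidant response element-firefly luciferase construct. Inhibition of Nrf2-driven transcription was scored by luminescence after 18-24 h of compound exposure at 37 °C.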
Active calls of the source: *; i = inactive; ? = inconclusive; / = no result given. Unless noted, calls come from the whole dose curve; as a rule, active = well fitted curve in the direction sought with a large enough effect; inconclusive = small, poorly fitted or top-dose-only effect, or another doubt; inactive = no such curve, though single readings can be large; an effect the other way counts as inactive or inconclusive. Unless noted, % is set by controls: 0 for no effect and ±100 for the full control effect.

SMILES	PI4K2A inh	KB-V1 MDR tox	Giardia kill	A549 tox	KB-3-1 tox	Nrf2 inh
Cc1ccc(NC(=O)c2ccco2)c(NC(=O)COc2ccccc2)c1	0	i	-2	-5%	i	10%
COc1ccccc1-c1nn(-c2ccccc2)cc1C(=O)N1CCc2ccccc2C1	-2	i	-4	?	i	21µM*
O=C1c2ccccc2-c2c1c1ccccc1c(=O)n2CCO	-2	18µM*	-8	-11%	i	?
CCc1ccc2[nH]c(=O)c(CN(CCN(CC)CC)C(=S)NCc3ccco3)cc2c1	-12	?	-8	-18%	23µM*	5%
Cc1ccc(CN(C)C(=O)CSc2nnc3n2CCCCC3)c(C)c1	-1	15µM*	0	4%	i	12%
O=C(Nc1ccn(Cc2ccccc2F)n1)c1ccc(COc2ccccc2Cl)cc1	3	2.6µM*	32	-12%	?	18µM*
CN(c1ccccc1)S(=O)(=O)c1cccc(NC(=O)c2ccncc2)c1	5	i	-9	1%	?	?
CCOc1ccccc1CNC(=O)c1ccc(Cn2c(SCc3ccccc3)nc3cccnc32)cc1	1	i	/	-16%	?	21µM*
O=C(Nc1nc2ccccc2n1CCN1CCOCC1)c1cn(-c2ccccc2)nc1-c1ccccc1	3	?	2	?	?	21µM*
COc1ccc2c(c1)c(C(=O)N/N=C/c1ccc(Br)cc1)c(C)n2C	-1	?	34	-1%	?	-19%
CN(Cc1ccccc1)c1nc2c(c(=O)[nH]c(=O)n2C)n1CCCSc1ncccn1	-2	2.6µM*	-1	4%	?	-22%
C[C@@H](NC(=O)c1ccc(C#Cc2cccc(F)c2)cn1)C(C)(C)O	3	/	/	/	/	/
O=C1C(C=Nc2ccccc2)=C(O)c2ccccc21	-29	i	-17	0%	i	5%
COc1ccc(Cl)cc1NC(=O)C(C)n1nnc2sc3c(c2c1=O)CCCC3 (centres undefined)	-3	i	/	-4%	i	-16%
O=C(c1cccc(C(F)(F)F)c1)N1CCC(O)(CS(=O)(=O)Cc2ccc(Cl)cc2)CC1	-7	12µM*	-1	-2%	i	-16%
COc1ccc2nc(SCCOC(=O)Nc3ccc(Cl)cc3)nc(C)c2c1	-4	15µM*	0	?	?	23µM*
COc1cc(C(=O)NC(=S)NNC(=O)c2cnccn2)cc(OC)c1OC	-10	?	?	-16%	?	4.6µM*
COc1ccc(OC)c(NC(=O)CN2CCCN(Cc3ccccc3Cl)S2(=O)=O)c1	0	i	/	0%	i	-8%
NC(=O)c1c(NC(=O)c2ccc([N+](=O)[O-])o2)sc2c1CCCC2	-5	?	-91*	2%	16µM*	-2%
Cc1ccc(S(=O)(=O)N2CCOCC2)cc1NC(=O)COC(=O)Cc1ccc(Cl)cc1	9	i	-3	10%	i	9%
Cc1ccc(C(=O)NCCc2ccc(Cl)cc2)cc1-n1c(C)nc2cccnc21	3	i	/	-4%	i	-24%
CCCC[C@H]1C2CC(OC(=O)Nc3cccc(Cl)c3)C(C2)[C@H]2CCCCN21 (some centres undefined)	3	/	/	/	/	/
COc1cc(C2c3c(oc4ccccc4c3=O)C(=O)N2c2nnc(C(C)C)s2)cc(OC)c1OC (centres undefined)	0	i	/	-7%	i	-2%
CC(=O)N/N=C/c1ccc([N+](=O)[O-])o1	2	/	/	/	/	/
CCN(CC)S(=O)(=O)c1ccc(NC(=O)Nc2cccc(C(F)(F)F)c2)cc1	-1	13µM*	15	?	9.2µM*	21µM*
SMILES	PI4K2A inh	KB-V1 MDR tox	Giardia kill	A549 tox	KB-3-1 tox	Nrf2 inh
O=c1c2[nH]c3ccccc3c2ncn1C1CCCCC1	-3	i	0	7%	i	2%
Nn1c(SCC(=O)Nc2nccs2)nnc1-c1cc(-c2ccc(F)cc2)n[nH]1	-3	/	/	/	/	/
O=C(NCc1ccccc1F)c1cccc(S(=O)(=O)NCc2ccccc2)c1	-2	/	-2	0%	/	-7%
CC(C)c1ccc(NC(=O)Nc2cnccn2)cc1	3	?	-3	-12%	4.1µM*	7%
O=C(Cn1nc(-c2ccccc2)c2ccccc2c1=O)Nc1ccc(O)cc1	-4	i	-26	2%	i	4%
O=C(Nc1ccc(F)cc1)Nc1ccc2snnc2c1	-11	?	/	-24%	?	23µM*
Cc1scc(C(=O)N2CCN(S(C)(=O)=O)CC2)c1-c1ccccc1	-1	23µM*	7	-3%	i	13%
O=C(CN1CCN(Cc2ccccc2)CC1)N/N=C\c1ccccc1[N+](=O)[O-]	1	/	/	/	/	/
Cc1cc(C)c(C)c(C(=O)CSc2nnc(-c3ccc4[nH]c(C)c(C)c4c3)o2)c1C	-11	?	-6	?	i	12µM*
CC(=O)NC(C)c1cc(Cl)c2cccnc2c1O (centres undefined)	-6	i	16	-2%	i	-14%
O=C(Nc1ccc(F)cc1)c1ccc(CN2CCc3ccccc3C2)cc1	-2	5.8µM*	7	-1%	?	5.8µM*
CCOC(=O)c1sc(NC(=O)CN(CC(C)C)CC(C)C)c(C(=O)OCC)c1C	-1	21µM*	-9	-1%	?	0%
COc1ccccc1CNC(=O)CSc1nc(=O)[nH]c2c1CCCC2	3	/	/	-2%	/	/
Cc1ccc(-c2cc(C(=O)N=Nc3c(O)[nH]c4ccccc34)[nH]n2)cc1C	0	/	/	/	/	/
Fc1cccc(Cn2ccc3ccc(-c4ccc5ccn(Cc6cccc(F)c6)c5c4)cc32)c1	0	/	/	/	/	/
CCCN(CCC)CCCNC(=O)C1CCN(c2nc3ccc(CC)cc3s2)CC1	0	/	/	-1%	/	?
NC(Cc1ccc(C(F)(F)F)cc1)c1csc(Nc2nncc3ccccc23)n1 (centres undefined)	0	16µM*	/	/	?	/
Nc1ccncc1N	-8	?	-5	-3%	21µM*	15%

Source: PubChem (National Center for Advancing Translational Sciences (NCATS))
